Screening data (PubChem)
VP16 counter – Gal4-VP16 reporter inhibition counter-screen. Potency, µM (doses to about 53.6 µM), most hits filed as inhibitors. 310,000 compounds, 3.5% hits. AID 2546. Drosophila S2 Gal4-VP16 UAS-luciferase, luminescence, 20 h;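 also: Gal4-VP16 expression switched on by copper sulfate through the metallothionein promoter; nearly all actives have a fitted effect of over 50% in size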
DT40 TDP1 no CPT – qHTS for Inhibitors of human tyrosyl-DNA phosphodiesterase 1 (TDP1): qHTS in cells in absence of CPT; AID 686978, 2013; 420,000 compounds, 15% hits; Potency, µM (doses to about 46.2 µM), actives largely listed as inhibitors; DT40 Tdp1-/- hTDP1 cells, no CPT, ATP luminescence, 48 h; also: nearly all actives have a fitted effect of over 55% in size
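Readout: luminescence from CellTiter-Glo after 30 min in the dark at RT. Cells: DT40 Tdp1-/- with stable hTDP1, 400/well. Exposure: compounds alone, ≥48 hr, 37 °C.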
DT40 TDP1 CPT – growth inhibition of DT40 Tdp1-/-;hTDP1 cells with camptothecin (screen for TDP1 inhibitors) | 420,000 compounds, 12% hits | AID 686979 | Potency, µM (series often up to 46.2 µM), actives largely listed as inhibitors | chicken DT40 Tdp1-/-;hTDP1 cells + 20 nM CPT, ATP luminescence, 48 h; also: nearly all actives have a fitted effect of over 55% in size
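Cell growth measured by CellTiter-Glo luminescence after a minimum 48 h, 37 C compound exposure with 20 nM CPT in Tdp1-knockout DT40 cells stably expressing hTDP1, seeded 400/well; qHTS titration format.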
IL-1B inflam inh – blocks inflammasome-driven IL-1 beta release; THP-1 LPS/ATP IL-1B secretion, AlphaLISA, 16 h; hits give low values; activity change, % at 57.5 µM; 360,000 compounds, 4.7% hits; AID 743279; in the data active = activity change below about -50%; inconclusive = mostly about -30% to -49%
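Secreted IL-1B measured by AlphaLISA bead assay after 16 h compound exposure of THP-1 cells; compounds (final up to 57.5 uM) added 1 h before LPS (250 ng/mL) and ATP (1.25 mM) stimulation; lower signal means less secretion.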
RORgamma inh – blocks mouse ROR gamma transcriptional activity | Drosophila S2 Gal4-RORgamma UAS-luciferase reporter, 20 h | 310,000 compounds, 5.4% hits | AID 2551 | Potency, µM (titrated, usually from 53.6 µM), hits mostly inhibitors; also: nearly all actives have a fitted effect of over 60% in size
Target sequence (P51450 whole entry, looked up, the tested form may be a part): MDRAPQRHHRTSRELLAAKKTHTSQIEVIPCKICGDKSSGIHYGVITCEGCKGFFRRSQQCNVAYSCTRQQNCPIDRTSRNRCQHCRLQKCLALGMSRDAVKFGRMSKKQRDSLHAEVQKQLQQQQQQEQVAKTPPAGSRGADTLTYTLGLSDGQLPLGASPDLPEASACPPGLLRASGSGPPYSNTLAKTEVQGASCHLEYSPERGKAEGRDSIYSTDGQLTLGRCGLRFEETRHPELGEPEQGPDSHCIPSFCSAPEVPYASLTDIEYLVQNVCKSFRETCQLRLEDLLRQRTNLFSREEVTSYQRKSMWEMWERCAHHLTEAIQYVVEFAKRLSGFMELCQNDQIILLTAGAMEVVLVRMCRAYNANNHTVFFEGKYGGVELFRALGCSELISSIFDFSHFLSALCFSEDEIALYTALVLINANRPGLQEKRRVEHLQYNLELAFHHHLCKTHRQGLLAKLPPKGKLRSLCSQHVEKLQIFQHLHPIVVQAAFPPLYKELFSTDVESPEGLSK
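In this cell-based reporter format, copper sulfate (700 uM final) drives Gal4–ROR gamma fusion expression from a metallothionein promoter in Drosophila Schneider cells; compounds preincubated 1 hr, reporter read after 20 hr at ambient temperature.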
LDHA block – LDHA (human) enzyme inhibition; purified LDHA, NADH/diaphorase-resazurin fluorescence; hits give low values; activity change, % (values are at about 110 or 230 µM); 480,000 compounds, 0.15% hits; AID 1347041; in the data active = activity change below about -30%; inconclusive = mostly about -25% to -30%
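Human LDH5 at 2 nM final in Tris HCl pH 7.4 with 0.06 mM NADH and 0.2 mM pyruvate, reacted 5 minutes at room temperature. Remaining NADH coupled via diaphorase/resazurin; resorufin fluorescence read at 0 and 20 minutes, normalized to enzyme-free and DMSO wells.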
Numbers stand for hits; [ ] = dose if it differs, or a comment. Hits are enriched below; roughly 18% of the tested compounds scored in any of these assays. Unless noted, calls follow the shape of the dose curve; as a rule, active = well fitted curve in the direction sought with a large enough effect; inconclusive = small, poorly fitted or top-dose-only effect, or another doubt; inactive = no such curve, though single readings can be large; an effect the other way counts as inactive or inconclusive.

What do the screens show for `CCNC(=S)NNC(=O)CSc1nc2ccccc2[nH]1`?
VP16 counter: 13µM; DT40 TDP1 no CPT: inactive; DT40 TDP1 CPT: inactive; IL-1B inflam inh: inactive; RORgamma inh: 4µM; LDHA block: inactive

Results for CCOP(=O)(OCC)c1nc(-c2ccc([N+](=O)[O-])cc2)oc1NCc1ccc(C)cc1 ?
LDHA block: inactive

How did Cn1c(=O)[nH]c(=O)c2c1nc(SCCO)n2Cc1cccc(Br)c1 do in these assays?
LDHA block: inactive

Results for COc1ccc(-n2c(=O)c(CCC(=O)N3CCN(c4ccccc4O)CC3)nc3ccccc32)cc1 ?
DT40 TDP1 no CPT: inconclusive; DT40 TDP1 CPT: 26µM; IL-1B inflam inh: inactive; LDHA block: inactive

What do the screens show for `COc1cccc(C(=O)NNC(=O)C(=O)Nc2cccc3ccccc23)c1`?
VP16 counter: inactive; DT40 TDP1 no CPT: inconclusive; DT40 TDP1 CPT: inconclusive; IL-1B inflam inh: inactive; RORgamma inh: inactive; LDHA block: inactive

How did O=Cc1ccc(OCc2ccc(Br)cc2)c(Cl)c1 do in these assays?
LDHA block: inactive

How did COc1cccc(N2CCN(C(=O)c3ccc(CS(=O)c4ccccc4Cl)o3)CC2)c1 (stereo not drawn) do in these assays?
VP16 counter: inactive; DT40 TDP1 no CPT: 0.0052µM; DT40 TDP1 CPT: 0.0291µM; IL-1B inflam inh: inactive; RORgamma inh: inactive; LDHA block: inactive

Results for Cc1ccc(NC(=O)CSCC(=O)Nc2cccc(S(=O)(=O)N3CCCCCC3)c2)cc1 ?
DT40 TDP1 no CPT: inconclusive; DT40 TDP1 CPT: 20.6µM; IL-1B inflam inh: inactive; LDHA block: inactive

Results for CC(NC(=O)c1ccco1)c1nc(-c2ccc(Cl)cc2)no1 (stereo not drawn) ?
VP16 counter: inactive; DT40 TDP1 no CPT: 20.6µM; DT40 TDP1 CPT: inconclusive; IL-1B inflam inh: inactive; RORgamma inh: inactive; LDHA block: inactive

What do the screens show for `Cc1cc(NC(=O)Nc2cccc3ccccc23)no1`?
VP16 counter: inactive; DT40 TDP1 no CPT: inconclusive; DT40 TDP1 CPT: 9.2µM; IL-1B inflam inh: inactive; RORgamma inh: inactive; LDHA block: inactive

What do the screens show for `CC[C@]12c3[nH]c4cc(CCC(=O)N(C)C)ccc4c3CCN1C(=O)[C@@H](CC(=O)NCCC1=CCCCC1)C[C@@H]2C(=O)N1CCN(C(=O)c2ccco2)CC1`?
DT40 TDP1 no CPT: inactive; DT40 TDP1 CPT: inactive; IL-1B inflam inh: inactive; LDHA block: inactive

What do the screens show for `O=C(O)CCC1NC(=O)N(CCc2c[nH]c3ccc(F)cc23)C1=O` (stereo not drawn)?
LDHA block: inactive

What do the screens show for `O=C(O)c1ccc(NC(=S)NC(=O)c2ccc3ccccc3c2)cc1`?
VP16 counter: inactive; DT40 TDP1 no CPT: inactive; DT40 TDP1 CPT: inactive; IL-1B inflam inh: inactive; RORgamma inh: inconclusive; LDHA block: inactive

Results for COc1ccccc1C(=O)N/C(=C/c1ccc(Br)cc1)C(=O)N1CCCC1 ?
VP16 counter: inactive; DT40 TDP1 no CPT: 20.6µM; DT40 TDP1 CPT: 25.9µM; IL-1B inflam inh: inactive; RORgamma inh: inactive; LDHA block: inactive

What do the screens show for `Cc1cc(C(=O)N/N=C/c2ccc[nH]2)n[nH]1`?
VP16 counter: inactive; DT40 TDP1 no CPT: inactive; DT40 TDP1 CPT: inactive; IL-1B inflam inh: inactive; RORgamma inh: 2.8µM; LDHA block: inactive

What do the screens show for `O=[N+]([O-])c1cccc(CN2CCCCCC2)c1`?
VP16 counter: inactive; DT40 TDP1 no CPT: inactive; DT40 TDP1 CPT: inactive; IL-1B inflam inh: inactive; RORgamma inh: inactive; LDHA block: inactive

What do the screens show for `O=[N+]([O-])c1ccc(CN2CCSCC2)cc1`?
VP16 counter: inactive; DT40 TDP1 no CPT: inactive; DT40 TDP1 CPT: inactive; IL-1B inflam inh: inactive; RORgamma inh: inactive; LDHA block: inactive

Results for Cc1ccc(S(=O)(=O)N2CCN(C(=O)CN3C(=O)NC(C)(c4ccc5ccccc5c4)C3=O)CC2)cc1 (stereo not drawn) ?
DT40 TDP1 no CPT: inconclusive; DT40 TDP1 CPT: inconclusive; IL-1B inflam inh: inactive; LDHA block: inactive

Results for COc1ccc(OC(=O)C(C)N2C(=O)c3ccccc3C2=O)cc1 (stereo not drawn) ?
VP16 counter: inactive; DT40 TDP1 no CPT: inactive; DT40 TDP1 CPT: inactive; IL-1B inflam inh: inactive; RORgamma inh: inactive[1.91 µM]; LDHA block: inactive

Results for C(=Cc1c[nH]c2ccccc12)c1nccc2ccccc12 ?
DT40 TDP1 no CPT: inconclusive; DT40 TDP1 CPT: inconclusive; IL-1B inflam inh: -82; LDHA block: inactive

How did Cc1ccc(S(=O)(=O)N2CCCC2CNC(=O)c2ccc3c(c2)OCO3)cc1 (stereo not drawn) do in these assays?
DT40 TDP1 no CPT: 18µM; DT40 TDP1 CPT: inconclusive; IL-1B inflam inh: inactive; LDHA block: inactive

Results for Cc1ccc(S(=O)(=O)NCC2CN(Cc3ccccc3)CCO2)c(Br)c1 (stereo not drawn) ?
LDHA block: inactive

How did COc1ccc(C(NC(=O)Cc2ccccc2)c2ccc(OC)c(OC)c2)cc1OC do in these assays?
LDHA block: inactive

Results for CC(C)C[C@H]1CNC(=O)C(=O)N1C[C@@H]1CCCN1C[C@H](Cc1ccccc1)N1C[C@H](CC(C)C)N(CCc2ccccc2)C(=O)C1=O ?
DT40 TDP1 no CPT: inconclusive; DT40 TDP1 CPT: inconclusive; IL-1B inflam inh: inconclusive; LDHA block: inactive

How did COc1ccccc1N1CSC2=C(C#N)C(c3ccc(SC)cc3)CC(=O)N2C1 (stereo not drawn) do in these assays?
VP16 counter: inactive; DT40 TDP1 no CPT: 23µM; DT40 TDP1 CPT: inconclusive; IL-1B inflam inh: inactive; RORgamma inh: inactive; LDHA block: inactive

What do the screens show for `Cc1cccc(/C=N/NC(=O)c2ccc3c(c2)OCCO3)c1O`?
VP16 counter: 2.51µM; RORgamma inh: 3.55µM

What do the screens show for `OCCN1CCN(CC(O)COCCOc2ccc(Br)cc2)CC1` (stereo not drawn)?
VP16 counter: inactive; DT40 TDP1 no CPT: 23µM; DT40 TDP1 CPT: inconclusive; IL-1B inflam inh: inactive; RORgamma inh: inactive; LDHA block: inactive

How did CCNC(=O)C1CCN(Cc2nnnn2-c2ccccc2)CC1 do in these assays?
LDHA block: inactive

What do the screens show for `CCC(CC)C(=O)Nc1ccccc1C`?
LDHA block: inactive

How did Cc1ccc(S(C)(=O)=O)cc1C(=O)OCC(=O)N(Cc1ccccc1)Cc1ccccc1 do in these assays?
DT40 TDP1 no CPT: 16.4µM; DT40 TDP1 CPT: 20.6µM; IL-1B inflam inh: inactive; LDHA block: inactive

What do the screens show for `Cc1cccc(-n2c(C)c(-c3ccccc3)[nH]c2=S)c1`?
VP16 counter: 7.94µM; DT40 TDP1 no CPT: inconclusive; DT40 TDP1 CPT: inconclusive; IL-1B inflam inh: inactive; RORgamma inh: 1.12µM; LDHA block: inactive
